# Screens: PubChem BioAssay, National Center for Advancing Translational Sciences (NCATS)
# HepG2 tox-1: qHTS for Inhibitors of TGF-b: Cytotox Counterscreen | 0.76% of 410,000 active | Potency, µM (doses to about 46.1 µM), for the others: top-dose activity change, negative = cytotoxicity, hits mostly cytotoxic | HepG2 CAGA-GFP viability, ATP luminescence, 18 h
#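 CellTiter-Glo luminescence gave cytotoxicity after 18 hours at 37 degrees C. The cells were HepG2 CAGA-GFP in 1% FBS DMEM, stimulated with 500 pg/mL TGF-beta after compound addition. %Activity was normalised to no-cell wells (complete cell-killing) and DMSO (no toxicity), and curves were fitted and classified.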
# RORg inh: qHTS for inhibitors of ROR gamma transcriptional activity | AID 2551, 2010 | Potency, µM (series often up to 53.6 µM), without a hit: at the highest dose activity change, negative = inhibition, actives largely listed as inhibitors | Drosophila S2 Gal4-RORgamma UAS-luciferase reporter, 20 h | Nuclear receptor ROR-gamma (Mus musculus), P51450 | 5.4% of 310,000 active; further: on the % scale 0 is the no-effect control and ±100 the full control effect; nearly all actives have a fitted effect of over 60% in size
# Target sequence (P51450 whole entry, looked up, the tested form may be a part): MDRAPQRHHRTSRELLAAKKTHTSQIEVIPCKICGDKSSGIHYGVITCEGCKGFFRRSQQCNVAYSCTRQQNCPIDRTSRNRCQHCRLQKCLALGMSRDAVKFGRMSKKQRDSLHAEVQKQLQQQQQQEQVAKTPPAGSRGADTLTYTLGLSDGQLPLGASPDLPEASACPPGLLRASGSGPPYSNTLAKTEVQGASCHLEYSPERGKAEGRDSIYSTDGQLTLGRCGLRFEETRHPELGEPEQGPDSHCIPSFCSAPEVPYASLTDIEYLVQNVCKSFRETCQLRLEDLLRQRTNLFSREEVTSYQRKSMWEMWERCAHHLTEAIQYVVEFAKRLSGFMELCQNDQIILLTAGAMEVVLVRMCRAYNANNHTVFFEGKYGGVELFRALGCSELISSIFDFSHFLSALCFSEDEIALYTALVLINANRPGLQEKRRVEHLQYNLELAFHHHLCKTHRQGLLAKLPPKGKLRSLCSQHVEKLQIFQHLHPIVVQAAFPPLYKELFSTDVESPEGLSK
#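 Drosophila Schneider cells stably carrying a metallothionein-driven Gal4 DBD–ROR gamma fusion and a UAS-Photinus luciferase reporter were exposed to compound for 1 hr, then induced with copper sulfate (700 uM final) for 20 hr at ambient temperature before luminescence reading.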
# TGFb SMAD3 inh: qHTS for Inhibitors of TGF-b. HepG2 CAGA-GFP TGF-b/SMAD3 reporter, GFP fluorescence, 18 h; TGF-beta stimulated, 500 pg/mL final. Potency, µM (doses to about 46.1 µM), inactives show at the highest dose activity, negative = inhibition, hits mostly inhibitors. 1.2% of 410,000 active; further: on the % scale 0 is the no-effect control and ±100 the full control effect; nearly all actives have a fitted effect of over 65% in size
#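 First, reporter cells (HEPG2 CAGA-GFP) rested 2 h at 37 degrees C. Next, compounds were pinned in and TGF-beta added to 500 pg/mL final. After 18 h, GFP was imaged per cell and summed per well.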
# ATXN2 expr inh: Primary qHTS for Inhibitors of ATXN expression; HEK-293 ATXN2-luciferase reporter, luminescence, 24 h; Potency, µM (titrated, usually from 57 µM), inactives show at the top dose activity change, negative = inhibition, usual class: inhibitors; 0.72% of 360,000 active; further: on the % scale 0 is the no-effect control and ±100 the full control effect; nearly all actives have a fitted effect of over 55% in size
#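 qHTS (up to 57 uM final) was run with 24 h compound exposure of reporter cells at 37 °C. Each well was multiplexed: SteadyGlo luminescence measured ATXN2-luciferase expression after a fluorogenic Gly-Phe-AFC viability readout (25 uM final).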
# VP16 counter: VP16 counterscreen qHTS for inhibitors of ROR gamma transcriptional activity; Drosophila S2 Gal4-VP16 UAS-luciferase, luminescence, 20 h; Potency, µM (top dose mostly 53.6 µM), inactives show top-dose activity, negative = inhibition, most hits filed as inhibitors; 3.5% of 310,000 active;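 further: Gal4-VP16 expression switched on by copper sulfate through the metallothionein promoter; on the % scale 0 is the no-effect control and ±100 the full control effect; nearly all actives have a fitted effect of over 50% in size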
# ATXN viability: Viability Counterscreen for Primary qHTS for Inhibitors of ATXN expression. 0.49% of 400,000 active. Potency, µM (top dose mostly 56.7 µM), most hits filed as cytotoxic. AID 651635, 2014. S2 cells (HEK-293 line with an ATXN2-luciferase reporter) viability, CellTiter-Fluor protease fluorescence, 24 h; further: nearly all actives have a fitted effect of over 40% in size
# TGFb confirm: qHTS for Inhibitors of TGF-b: Confirmation of Cherry Picks | shares compounds with TGFb SMAD3 inh | HepG2 CAGA-GFP TGF-b reporter, GFP fluorescence, 18 h; cells stimulated with TGF-beta, 500 pg/mL | Potency, µM (doses to about 46.1 µM), for inactives: top-dose activity, negative = inhibition, usual class: inhibitors | 63% of 1,600 active; further: on the % scale 0 is the no-effect control and ±100 the full control effect; nearly all actives have a fitted effect of over 65% in size
# HepG2 tox-2: qHTS for Inhibitors of TGF-b: Cytotox Counterscreen for Cherry Picks; shares compounds with TGFb SMAD3 inh; HepG2 CAGA-GFP viability, ATP luminescence, 18 h; cells stimulated with TGF-beta, 500 pg/mL; 27% of 1,600 active; Potency, µM (series often up to 46.1 µM), for inactives: at the highest dose activity, negative = cytotoxicity, hits mostly inhibitors; further: on the % scale 0 is the no-effect control and ±100 the full control effect; nearly all actives have a fitted effect of over 70% in size
# TGFb CCL64 inh: qHTS for Inhibitors of TGF-b: CCL64 Cells Orthogonal Assay for Cherry Picks; Potency, µM (doses to about 46.1 µM), for inactives: at the highest dose activity, negative = inhibition, most hits filed as inhibitors; 41% of 1,600 active; CCL64 CAGA-GFP reporter, TGF-b stimulated, GFP fluorescence, 18 h; shares compounds with TGFb SMAD3 inh; further: nearly all actives have a fitted effect of over 65% in size
# TGFb COP inh: qHTS for Inhibitors of TGF-b: Hit Validation in HepG2 Cells using COP promoter; shares compounds with TGFb SMAD3 inh; HepG2 COP-GFP TGF-b reporter, GFP fluorescence, 18 h; cells stimulated by added recombinant TGF-beta; Potency, µM (doses to about 46.1 µM), for the others: top-dose activity, negative = inhibition, actives largely listed as inhibitors; 3% of 1,600 active; further: nearly all actives have a fitted effect of over 70% in size
# * marks the source's active call; other numbers are inactive results; i = inactive; ? = inconclusive; / = not tested or not shown. Compounds with a hit are over-represented: about 6.1% of the library has one in this group of screens. The call rests on the fitted dose curve; in most records, active means well fitted curve in the direction sought with a large enough effect; inconclusive means small, poorly fitted or top-dose-only effect, or another doubt; inactive means no such curve, though single readings can be large; an effect the other way counts as inactive or inconclusive. Potency means the concentration at half of the fitted maximal effect.
SMILES,HepG2 tox-1,RORg inh,TGFb SMAD3 inh,ATXN2 expr inh,VP16 counter,ATXN viability,TGFb confirm,HepG2 tox-2,TGFb CCL64 inh,TGFb COP inh
NC1=NC[C@H](Cc2ccc(O)cc2)N1CCc1cc(C(F)(F)F)cc(C(F)(F)F)c1,-3.9%,-41.4%,1.12µM*,8.9%,-0.9%,i,0.2%,-5.4%,3.0%,3.3%
CCc1ccc(C(=O)NC2=NC(c3ccccc3F)CC(=O)N2)cc1 (stereo not given),0.6%,/,0.8%,9.2%,/,i,/,/,/,/
Cc1cccc(N2CCN(C(=O)c3c(C)nn(Cc4ccccc4Cl)c3C)CC2)c1C,-23.9%,11.1%,20µM*,-35.5%,-7.6%,i,10.3µM*,?,?,24.1%
CC(=O)c1ccc(N2CCN(C(=O)CCCCn3c(=O)[nH]c4ccsc4c3=O)CC2)cc1,-2.1%,/,12.7%,-1.8%,/,i,/,/,/,/
COc1ccccc1/C=C1\C=Cc2ccccc21,-13.3%,/,-17.5%,/,/,/,/,/,/,/
CCCN(CCC)CCCNC(=O)c1nn(C)c2c1CS(=O)(=O)c1ccccc1-2,-2.1%,/,31.6%,3.6%,/,i,/,/,/,/
Cc1ccc(S(=O)(=O)N2CCOCC2)cc1C(=O)Nc1nc(-c2ccccn2)cs1,-5.5%,/,?,?,/,?,9.2µM*,?,?,8.9%
COc1ccc(OC)c(NC(=O)c2nc(S(=O)(=O)Cc3ccccc3)ncc2Cl)c1,7.94µM*,5.01µM*,3.55µM*,-24.6%,?,17.8µM*,4.61µM*,6.51µM*,3.66µM*,10.3µM*
CCCCCCCCNc1ccc(/C=C/c2ccnc3ccccc23)cc1,-10.0%,/,25.0%,/,/,/,/,/,/,/
COc1ccc2c(c1)c1c(c(=O)n(Cc3ccccc3)c(=O)n1CC(=O)NCc1ccc(C)cc1)n2C,-0.6%,/,17.2%,10.6%,/,i,/,/,/,/
COc1ccc(C2/C=C\CN(C(=O)C3CC3)[C@H](Cc3ccccc3)C(=O)N2Cc2ccc(F)cc2)cc1 (stereo not given in full),-5.3%,11.2µM*,10µM*,0.0%,-19.7%,?,?,-24.8%,?,35.3%
COc1ccccc1NC(=S)N=Nc1c(O)[nH]c2ccc(Br)cc12,11.4%,2µM*,?,/,5.62µM*,?,?,?,3.26µM*,-2.6%
Cc1cccc2cc(CN(CC3CCCO3)C(=O)C3CC3)c(N(C)C)nc12 (stereo not given),/,/,/,/,/,i,/,/,/,/
O=C(Nc1ccc(Cl)cc1F)c1cnc2sc(N3CCOCC3)nn2c1=O,-1.3%,/,-0.2%,11.2%,/,i,/,/,/,/
CCc1nc2c(OCc3cc(Cl)cc(Cl)c3)cccn2c1N(C)C(=O)c1ccc(OC)cc1,-30.8%,/,3.98µM*,?,/,?,?,?,?,48.6%
O=c1[nH]c(C2CCN(S(=O)(=O)c3ccc(F)cc3)CC2)nc2c1nnn2Cc1ccc2c(c1)OCCO2,-28.5%,?,15.8µM*,/,-1.8%,i,14.6µM*,-22.6%,?,4.5%
S=C(Nc1ccccn1)c1ccccn1,-62.3%,7.08µM*,7.08µM*,5.2%,3.16µM*,i,-22.3%,?,?,5.9%
Cc1ccccc1CS(=O)(=O)c1ncc(Cl)c(C(=O)Nc2ccc(F)cc2)n1,22.4µM*,?,10µM*,/,?,/,?,?,3.66µM*,?
Cc1ccc(C)c(CNC(=O)c2ccc3c(c2)nc2n3CCC(C)C2)c1 (stereo not given),3.6%,/,0.0%,/,/,/,/,/,/,/
COc1ccc(CCNC(=O)c2nn(C)cc2Cl)cc1,-0.9%,-11.7%,4.6%,52.9%,5.4%,i,/,/,/,/
CN(Cc1cccs1)c1nc(-c2cccnc2)nc2ccccc12,-8.3%,-15.2%,14.1µM*,-24.3%,-9.7%,/,25.9µM*,?,18.4µM*,39.6%
O=C1Nc2ccc(Br)cc2/C1=C/C(=O)c1ccccc1,-57.7%,/,?,?,/,?,/,/,/,/
O=C(Nc1ccc(F)cc1)c1nc(S(=O)(=O)Cc2ccccc2)ncc1Cl,7.08µM*,-35.1%,5.01µM*,?,7.94µM*,/,3.26µM*,14.6µM*,2.59µM*,?
Cc1ccc(Cn2nnc3c(=O)[nH]c(C4CCN(S(=O)(=O)c5cc(C)ccc5C)CC4)nc32)cc1,-23.9%,18.5%,15.8µM*,-2.9%,-22.8%,i,20.6µM*,-19.1%,?,36.0%
CCC(=O)N1CCc2cc(CNC(=O)c3ccc(OC)cc3)ccc21,5.7%,/,1.8%,/,/,/,/,/,/,/
CC1=NN(c2ccccc2)C(=O)C1N=Nc1ccccc1 (stereo not given),-14.1%,?,0.0%,82.4%,-15.6%,i,/,/,/,/
CC(C)C(N)c1csc(NC(=O)Nc2cccc(C(F)(F)F)c2)n1 (stereo not given),-98.6%,/,?,?,/,/,/,/,/,/
CCOC(=O)N1CCN(c2nc(N(c3ccccc3)c3ccccc3)nc(-n3ccnc3)n2)CC1,/,8.4%,/,/,0.4%,/,/,/,/,/
